Reference: PubChem BioAssay (NCATS)
Records with an inconclusive call do not appear. Unless noted, calls come from the whole dose curve; as a rule, active = well fitted curve in either direction with a large enough effect (not every such curve was filed as active); inconclusive = small, poorly fitted or top-dose-only effect, or another doubt; inactive = flat fitted curve, though single readings scatter.

Assays:
[1] = AP1 Signaling Pathway (AID 357); details: ME-180 AP-1-bla reporter, EGF-induced, beta-lactamase ratio, 5 h; at 17.2 µM (top of the series) unless noted;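 note: ME-180 reporter cells stimulated with EGF at its EC50 level; % is set by controls: 0 for no effect and ±100 for the full control effect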
In short: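 Modulation of EGF-driven AP-1 transcription was assessed with a beta-lactamase reporter in ME-180 cells. Compound and EC50 EGF were co-incubated 5 hours at 37 °C before 2.5-hour CCF4 loading at room temperature and dual-emission reading.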

[2] = NFAT Signaling Pathway (AID 444); details: Jurkat NFAT-bla M1, carbachol, beta-lactamase ratio, 5 h; at 17.2 µM (top of the series) unless noted;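 note: carbachol stimulus at about its EC50 of 1 µM final; % is set by controls: 0 for no effect and ±100 for the full control effect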
In short: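 Jurkat cells with NFAT-driven β-lactamase reporter and co-expressed M1 receptor, stimulated with carbachol (final 1 uM, ~EC50), compound titration, 5 h at 37 °C. CCF4 loaded 1 h at RT; 460/530 nm ratio gave %activity and AC50.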

[3] = Stat Signaling Pathway (AID 446); details: ME-180 SIE beta-lactamase reporter, IL-6 stimulated, 5 h; at 17.2 µM (top of the series) unless noted;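 note: ME-180 cervical cancer cells given 40 pM IL-6 alongside compound; SIE-controlled beta-lactamase reporter measured as 460/530 nm FRET emission ratio; % is set by controls: 0 for no effect and ±100 for the full control effect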
In short: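 Screening format detects activators and inhibitors alike: ME-180 SIE-bla cells stimulated at 40 pM IL-6 for 5 hrs with compound, then dual-emission beta-lactamase read at 405 nm excitation.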

[4] = target: Glucocorticoid receptor (Homo sapiens) (UniProt P04150); test: GR-GFP Redistribution (AID 450;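 active = compounds whose dose series gives a full or clear partial fitted curve of increased nuclear translocation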; note: potency is the fitted concentration of half-maximal effect)
Sequence of Glucocorticoid receptor (Homo sapiens) (P04150 whole entry, looked up): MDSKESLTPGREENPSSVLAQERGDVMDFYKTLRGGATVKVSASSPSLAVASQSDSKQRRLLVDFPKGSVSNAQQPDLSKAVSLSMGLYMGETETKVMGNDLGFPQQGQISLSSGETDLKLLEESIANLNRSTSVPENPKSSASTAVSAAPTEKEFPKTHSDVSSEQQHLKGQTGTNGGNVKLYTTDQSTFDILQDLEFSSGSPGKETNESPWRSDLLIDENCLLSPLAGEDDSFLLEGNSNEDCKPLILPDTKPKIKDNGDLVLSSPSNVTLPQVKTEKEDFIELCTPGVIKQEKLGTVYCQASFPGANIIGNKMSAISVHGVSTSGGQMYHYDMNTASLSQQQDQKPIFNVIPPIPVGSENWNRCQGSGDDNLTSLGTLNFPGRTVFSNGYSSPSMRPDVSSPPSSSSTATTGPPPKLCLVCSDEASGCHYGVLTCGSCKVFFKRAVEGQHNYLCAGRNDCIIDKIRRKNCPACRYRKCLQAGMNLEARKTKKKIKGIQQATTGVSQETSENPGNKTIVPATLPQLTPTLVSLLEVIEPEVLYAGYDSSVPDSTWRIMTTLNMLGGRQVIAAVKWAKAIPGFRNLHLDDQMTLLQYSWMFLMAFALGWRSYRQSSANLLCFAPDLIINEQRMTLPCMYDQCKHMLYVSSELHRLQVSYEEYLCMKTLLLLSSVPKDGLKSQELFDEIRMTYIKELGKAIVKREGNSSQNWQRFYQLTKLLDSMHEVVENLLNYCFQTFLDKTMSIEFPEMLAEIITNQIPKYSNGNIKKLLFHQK

Cc1ccc(-c2nn(C)c(=O)c3ccccc23)cc1CNC(=O)CSc1nc2ccccc2o1
inactive: activity change, negative = inhibition [1] -10.6% | activity change, negative = inhibition [2] -12.2% | activity, negative = inhibition [3] -16.9% | Potency [4] > 20.6 µM

COc1ccc(OC)c(C2/C(=C(/O)c3cnn(-c4ccccc4)c3C)C(=O)C(=O)N2CCN(C)C)c1 (centres undefined)
inactive: activity change, negative = inhibition [1] 0.346% | activity change, negative = inhibition [2] 4.77% | activity, negative = inhibition [3] 3.03% | Potency [4] > 20.6 µM

CCOC(=O)CCc1c(C)c(C#N)c2nc3ccccc3n2c1-n1ccnc1C
inactive: activity change, negative = inhibition [1] -3.36% | activity change, negative = inhibition [2] -1.61% | activity, negative = inhibition [3] -4.34% | Potency [4] > 20.6 µM

CCOc1ccc(C2=Nn3c(nnc3-c3cccnc3)SC2)cc1
inactive: activity change, negative = inhibition [1] 3.18% | activity change, negative = inhibition [2] -2.85% | activity, negative = inhibition [3] -4.46% | Potency [4] > 20.6 µM

CNC(=O)CCn1nc(-c2ccccc2)c2ccccc2c1=O
inactive: activity change, negative = inhibition [1] 5.34% | activity change, negative = inhibition [2] -2.43% | activity, negative = inhibition [3] 1.15% | Potency [4] > 20.6 µM

CN(C)CCCN1C(=O)C(O)=C(C(=O)c2cc3ccccc3o2)C1c1ccccc1 (centres undefined)
inactive: activity change, negative = inhibition [1] 8.55% | activity change, negative = inhibition [2] -4.4% | activity, negative = inhibition [3] 1.48% | Potency [4] > 20.6 µM

COC(=O)c1sc(NC(C)=O)c(C(=O)OC)c1C
inactive: activity change, negative = inhibition [1] 2.69% | activity change, negative = inhibition [2] 2.63% | activity, negative = inhibition [3] 1.36% | Potency [4] > 20.6 µM

Cc1ccc2[nH]c3c(c2c1)CCCC3C(N)=O (centres undefined)
inactive: activity change, negative = inhibition [1] -5.19% | activity change, negative = inhibition [2] -1.59% | activity, negative = inhibition [3] 8.83% | Potency [4] > 20.6 µM

C=C1C2(C(=O)Nc3nccs3)CCC(C2)C1(C)C (centres undefined)
inactive: activity change, negative = inhibition [1] -7.92% | activity change, negative = inhibition [2] 25.1% | activity, negative = inhibition [3] -0.516% | Potency [4] > 20.6 µM

OC(CCCN1CCC(O)(c2ccc(Cl)cc2)CC1)c1ccc(F)cc1 (centres undefined)
inactive: activity change, negative = inhibition [1] -2.74% | activity change, negative = inhibition [2] -27.5% | activity, negative = inhibition [3] 4.61% | Potency [4] > 20.6 µM

COn1c(=S)[nH]c2ccccc2c1=O
inactive: activity change, negative = inhibition [1] 20.1% | activity change, negative = inhibition [2] 11.2% | activity, negative = inhibition [3] 8.68% | Potency [4] > 20.6 µM

Nc1nnnn1/N=C/c1ccccn1
inactive: activity change, negative = inhibition [1] -1.28% | activity change, negative = inhibition [2] -4.47% | activity, negative = inhibition [3] -2.26% | Potency [4] > 20.6 µM

Cc1ccc(N2C(=O)[C@@H]3[C@H](C2=O)C2CCCN2[C@@H]3C(=O)c2ccccc2)cc1 (some centres undefined)
inactive: activity change, negative = inhibition [1] -15.8% | activity change, negative = inhibition [2] 9.36% | activity, negative = inhibition [3] -3.84% | Potency [4] > 20.6 µM

CCCOc1ccccc1C(=O)NCCCC(=O)O
inactive: activity change, negative = inhibition [1] -0.71% | activity change, negative = inhibition [2] -4.04% | activity, negative = inhibition [3] 8.1% | Potency [4] > 20.6 µM

c1ccc2c(c1)[nH]c1c(N3CCSCC3)ncnc12
inactive: activity change, negative = inhibition [1] -11.4% | activity change, negative = inhibition [2] -20.2% | activity, negative = inhibition [3] -18.7% | Potency [4] > 20.6 µM

O=S(=O)(c1ccccc1)N1CCC(N2CCN(c3ccccc3)CC2)CC1
inactive: activity change, negative = inhibition [1] -9.33% | activity change, negative = inhibition [2] 6.66% | activity, negative = inhibition [3] 5.78% | Potency [4] > 20.6 µM

O=c1c(F)cn(C2CCCO2)c(=O)n1Cc1ccccc1Cl (centres undefined)
inactive: activity change, negative = inhibition [1] 0.0939% | activity change, negative = inhibition [2] -19.1% | activity, negative = inhibition [3] 11.6% | Potency [4] > 20.6 µM

C/C(CC1(O)C(=O)N(Cc2ccccc2)c2ccccc21)=N\O (centres undefined)
inactive: activity change, negative = inhibition [1] 2.48% | activity change, negative = inhibition [2] 1.97% | activity, negative = inhibition [3] 3.88% | Potency [4] > 20.6 µM

COc1ccc(C(=O)Nc2ccccc2N2CCOCC2)cc1Br
inactive: activity change, negative = inhibition [1] -21.1% | activity change, negative = inhibition [2] 9.59% | activity, negative = inhibition [3] -8.26% | Potency [4] > 20.6 µM

C=CCN(C(=O)CCC(=O)O)C1CC(=O)N(c2ccc(OCCC)cc2)C1=O (centres undefined)
inactive: activity change, negative = inhibition [1] 3.6% | activity change, negative = inhibition [2] -2.1% | activity, negative = inhibition [3] -6.77% | Potency [4] > 20.6 µM

CC1(C)CC(=O)C(CCCN2C(=O)c3ccccc3C2=O)C(=O)C1
inactive: activity change, negative = inhibition [1] 8.1% | activity change, negative = inhibition [2] 2.72% | activity, negative = inhibition [3] 16.7% | Potency [4] > 20.6 µM

CCc1ccc(NC(=O)CSC2=C(C#N)C(c3ccco3)C3=C(CCCC3=O)N2)cc1 (centres undefined)
inactive: activity change, negative = inhibition [1] -12.8% | activity change, negative = inhibition [2] -17.6% | activity, negative = inhibition [3] -16.5% | Potency [4] > 20.6 µM

O=C1CCCN1c1ccc(S(=O)(=O)NCc2ccco2)cc1
inactive: activity change, negative = inhibition [1] 1.18% | activity change, negative = inhibition [2] -10.1% | activity, negative = inhibition [3] 2.23% | Potency [4] > 20.6 µM

CCOc1ccc2nc(SCC(=O)Nc3ncccn3)[nH]c2c1
inactive: activity change, negative = inhibition [1] -9.31% | activity change, negative = inhibition [2] 0.119% | activity, negative = inhibition [3] -2.35% | Potency [4] > 20.6 µM

CCC(NC(=O)Nc1cc(OC)c(OC)c(OC)c1)(C(F)(F)F)C(F)(F)F
inactive: activity change, negative = inhibition [1] -13.9% | activity change, negative = inhibition [2] 14.9% | activity, negative = inhibition [3] -1.91% | Potency [4] > 20.6 µM

CCOC(=O)C(OC(=O)c1sc(=S)n(C)c1C)C(C)=O (centres undefined)
inactive: activity change, negative = inhibition [1] 18% | activity change, negative = inhibition [2] 6.69% | activity, negative = inhibition [3] 9.46% | Potency [4] > 20.6 µM
